An excerpt weighted towards active compounds, which were near 8% of everything screened.
KB-3-1 tox – kills parental KB-3-1 adenocarcinoma cells; KB-3-1 viability, CellTiter-Glo ATP luminescence, 72 h; Potency, µM (titrated, usually from 46.1 µM), most hits filed as cytotoxic; hit rate 1.4% among 400,000; AID 1347075; note: % is set by controls: 0 for no effect and ±100 for the full control effect; nearly all actives have a fitted effect of over 60% in size
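Screening of KB-3-1 cells (DMEM, 10% FBS, phenol-red free) ran from lowest to highest compound concentration; after 72 h at 37 °C viability was read luminescently and curves fitted.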
HT1080-NT tox – kills 2HG-producing HT-1080-NT fibrosarcoma cells; HT-1080-NT fibrosarcoma viability, CellTiter-Glo ATP luminescence, 48 h; hit rate 1.6% among 360,000; Potency, µM (doses to about 46.1 µM), for inactives: at the top dose activity, negative = less viability, most hits filed as cytotoxic;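 note: NT is the 2HG producing partner of a matched IDH1 knockdown line; 0% = DMSO-treated cells and -100% = media-only wells without cells; nearly all actives have a fitted effect of over 55% in size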
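Compounds were tested in concentration-response format on HT-1080-NT cells for 48 hours at 37 degrees C. Cell viability came from CellTiter-Glo luminescence; curves were classified by r2, response magnitude and activity.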
HT1080 IDH1KD tx – kills HT-1080 cells with IDH1 knockdown; HT-1080 IDH1 knockdown viability, ATP luminescence, 48 h; Potency, µM (series often up to 46.1 µM), for inactives: at the top dose activity, negative = toxicity, hits mostly cytotoxic; hit rate 2% among 360,000;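 note: 0% = DMSO wells and -100% = cell-free medium wells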
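% activity derives from luminescence (CellTiter-Glo), normalised to DMSO and no-cell wells. HT-1080-IDH1KD cells, 750/well, had 48 h compound exposure at 37 °C.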
SW480 rerep – induces DNA re-replication in SW480 colon adenocarcinoma cells. SW480 DNA re-replication, Hoechst DNA content imaging, 48 h. Potency, µM (series often up to 46.1 µM), without a hit: at the highest dose re-replication activation, usual class: activators. hit rate 1.8% among 340,000. AID 624297; note: % of control where 0% means no effect; nearly all actives have a fitted effect of over 55% in size
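Readout is total intensity of Hoechst-stained nuclei, excited at 405 nm and collected at 500-530 nm. Compound treatment lasted 48 hr at 37 C in 5% CO2 before staining.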
KB-V1 cytotox – kills drug-selected multidrug resistant KB-V1 cells; KB-V1 MDR cells viability, CellTiter-Glo, 72 h; Potency, µM (doses to about 46.1 µM), usual class: cytotoxic; hit rate 3.4% among 400,000; note: % is set by controls: 0 for no effect and ±100 for the full control effect; nearly all actives have a fitted effect of over 60% in size
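qHTS viability screen in drug-selected KB-V1 MDR cells: 72 h compound treatment at 37 degrees C, ATP luminescence end point.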
MCF10A rereplic – inducers of DNA re-replication in MCF 10A breast cells. MCF 10A DNA re-replication, Hoechst nuclear intensity, 48 h. Potency, µM (titrated, usually from 46.1 µM), for the others: at the highest dose activity, positive = re-replication, most hits filed as activators. hit rate 2.9% among 350,000; note: % of control where 0% means no effect; nearly all actives have a fitted effect of over 50% in size
* hit, by the source's call; i = inactive; ? = inconclusive; · = no result given; ! = not confirmed by another sample; [ ] = remark or other dose. Calls come from the whole dose curve; as a rule, active = well fitted curve in the direction sought with a large enough effect; inconclusive = small, poorly fitted or top-dose-only effect, or another doubt; inactive = no such curve, though single readings can be large; an effect the other way counts as inactive or inconclusive. Potency is the fitted concentration of half-maximal effect.

SMILES | KB-3-1 tox | HT1080-NT tox | HT1080 IDH1KD tx | SW480 rerep | KB-V1 cytotox | MCF10A rereplic
COCc1cc(C)nc2sc(C(=O)Nc3ccc(OC)cc3)c(N)c12 | i | 6% | 2% | ? | i | ?
CCCN(CCC)C(C)C(=O)NCC1(c2ccccc2)CCCC1 (configuration not stated) | i | -8% | -1% | 1% | i | -3%
COc1ccc(NC(=O)c2nc(C)c(C3(C)CC(c4ccccc4)=NO3)s2)cc1 (configuration not stated) | 4.6µM* | ? | ? | 4.6µM* | ? | 3.7µM*
O=C(Nc1cc(OC(=O)C(F)(F)F)c2nonc2c1OC(=O)C(F)(F)F)C(F)(F)F | ? | · | · | · | i | ·
CCOC(=O)C1CCN(c2ncnc3c2nc2n3CCCCC2)CC1 | i | · | · | · | i | ·
O=C(CSc1nnc(-c2ccccc2)c(-c2ccccc2)n1)NCc1ccco1 | ? | -30% | ? | 19% | 16µM* | 18µM*
Cn1cc(C(=O)NC2CCCCC2)c(=O)c2cc(S(=O)(=O)N3CCCC3)ccc21 | i | 0% | 13% | -2% | 9.2µM* | -2%
O=C(Nc1ccc(Cl)cc1)Nc1nnc(-c2ccncc2)s1 | ? | 8% | 11% | -3% | 2.6µM*! | ?
Cc1ccc(C)c(OCCn2cc(/C=C(\C#N)C(=O)NCC3CCCO3)c3ccccc32)c1 (configuration not stated) | ? | -2% | -16% | ? | i | 16µM*
Cc1ccc(N2C(=O)C3C4C=CC(CNC(=S)Nc5ccc(F)cc5)(O4)C3C2=O)cc1 (configuration not stated) | i | 3% | 0% | ? | i | ?
CCc1ccc2ncc(S(=O)(=O)c3ccc(C)c(C)c3)c(N3CCCC3)c2c1 | 18µM* | ? | ? | 15% | ? | 23µM*
COc1ccc(Cn2cc(S(=O)(=O)c3ccc(Cl)cc3)c(=O)c3cc4c(cc32)OCO4)cc1 | i | · | · | · | i | ·
O=C1OCCN1C(=O)[C@H]1[C@H](c2ccc([N+](=O)[O-])cc2)C(c2ccccc2)=NN1c1ccccc1 | i | -10% | -27% | -6% | i | 3%
Cc1ccc2c(c1)-c1nc(-c3ccc(Cl)cc3)cc(-c3coc4ccccc4c3=O)c1CO2 | i | · | · | · | i | ·
COc1ccc(OC)c(/C=C/c2c3ccccc3cc[n+]2C)c1 | ? | · | · | · | i | ·
O=C(CCC1CCCCC1=O)c1ccccc1 (configuration not stated) | i | 8% | 15% | 2% | i | 1%
COc1ccc(CN2C(=O)C(C)Nc3ncnc(N4CCOCC4)c32)cc1 (configuration not stated) | ? | ? | 15µM* | ? | 18µM* | ?
COc1ccc(N2CCN(C(c3ccc(F)cc3)c3sc4nc(-c5ccco5)nn4c3O)CC2)cc1 (configuration not stated) | i | · | · | · | i | ·
O=C(COc1ccc(Br)cc1CNC1CCCCC1)NCCc1ccccc1 | ? | 23µM* | 18µM* | ? | ? | 13%
CCC(CC)c1nnc(NC(=O)c2c(C)nn(Cc3ccccc3Cl)c2C)s1 | i | -19% | 2%[9.24 µM] | 0% | ? | 13%
COc1ccc(S(=O)(=O)N2CCN(c3nc(-c4cccs4)nc4ccccc34)CC2)cc1 | i | 1% | 1% | · | ? | ·
COc1ccc(/C=C/C(=O)c2ccc3c(c2)OCCO3)cc1[N+](=O)[O-] | ? | 0% | -11% | 12µM* | i | 3.7µM*
Cc1cccn2cc(CNc3ccccc3)nc12 | i | 2% | 11% | -3% | ? | 13%
CSc1ccc(NC(=O)Nc2cccn(Cc3ccccc3)c2=O)cc1 | 8.2µM* | ? | ? | -1% | 3.7µM* | 6%
CNc1ccc(Br)cc(C(=O)/C=C/c2ccc(OC)cc2OC)c1=O | i | -7% | -17% | 0% | ? | ?
